A short description of assay [1]: Primary qHTS for small molecule stabilizers of the endoplasmic reticulum resident proteome: Secreted ER Calcium Modulated Protein (SERCaMP) assay (AID 1508630). An outline of the steps: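 The SH-SY5Y reporter protocol was run at 3 concentrations up to 38.3 uM (primary) or 11 concentrations (follow-up): 16 h compound, 100 nM thapsigargin for 4 h, then extracellular luciferase luminescence.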
Background: qHTS replaces the single test concentration by a dilution series.

Assay [2] in a line: A High-Content qHTS Against Drug Library for the Identification of Small Molecules that Inhibit DYT1 Early Onset Primary Dystonia-Associated Cell Pathology (AID 1645839; calls by dose curve; note: series mostly up to about 46 µM). A digest of the protocol:
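Induced EGFP-delE TorsinA cells are imaged after 48 h of compound treatment. Punctate fusion-protein distribution gives the %pathology value, while nuclei counts flag toxicity. Wild-type EGFP-hTOR1A cells define the normal pattern.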

Assay [3] has as its target Cytochrome P450 3A4 (Homo sapiens) (UniProt P08684). Nature of the assay: Cytochrome P450 family 3 subfamily A member 4 (CYP3A4) small molecule antagonists: luciferase qHTS assay (AID 1645841; active = well fitted curve in the direction sought with a large enough effect in the repeat runs; an effect the other way counts as inactive or inconclusive; note: nearly all actives have a fitted effect of over 45% in size). An outline of the steps:
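P450-Glo CYP3A4 enzyme with proluciferin substrate was preincubated with DMSO-dissolved compounds for 10 min at room temperature. NADPH regeneration solution started a 1 h reaction. Detection reagent stopped it, and luminescence was read after 20 min.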

The target in assay [4] is Cytochrome P450 2C9 (Homo sapiens) (UniProt P11712). Nature of the assay: Cytochrome P450 family 2 subfamily C member 9 (CYP2C9) small molecule antagonists: luciferase biochemical (cell-free) qHTS assay (AID 1645842; active = well fitted curve in the direction sought with a large enough effect in the repeat runs; an effect the other way counts as inactive or inconclusive; note: nearly all actives have a fitted effect of over 55% in size; note: potency is the fitted concentration of half-maximal effect). An outline of the steps: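 P450-Glo CYP2C9 system: proluciferin substrate with enzyme in mix containing 0.4% BSA, 10 min at room temperature, then NADPH regeneration solution added and incubated 1 h at 37C. Detection reagent stopped reaction; luminescence read after 20 min as RLU.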

Assay [5] can be described thus: Primary qHTS for inhibitors of nuclear receptor binding SET domain protein 2 (NSD2) in an isogenic RCH-ACV NSD2 p.E1099K mutant (9B) (AID 1645876). Note: nearly all actives have a fitted effect of over 70% in size. Note: potency is the fitted concentration of half-maximal effect.
Assay [6] is described as follows: Primary qHTS for inhibitors of nuclear receptor binding SET domain protein 2 (NSD2) in an RCH-ACV wild type WT cells (2C) (AID 1645877). Note: nearly all actives have a fitted effect of over 70% in size. Note: potency is the fitted concentration of half-maximal effect.
The target of assay [7] is Cytochrome P450 2D6 (Homo sapiens) (UniProt P10635). Description: Cytochrome P450 family 2 subfamily D member 6 (CYP2D6) small molecule antagonists: luciferase biochemical (cell-free) qHTS assay (AID 1645840; active = well fitted curve in the direction sought with a large enough effect in the repeat runs; an effect the other way counts as inactive or inconclusive; note: nearly all actives have a fitted effect of over 55% in size; note: potency is the fitted concentration of half-maximal effect). An outline of the steps: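 P450-Glo CYP2D6 system: proluciferin substrate converted by enzyme to luciferin, read by luminescence proportional to activity. Enzyme-substrate mix with compound 10 min at room temperature, then NADPH regeneration 1 h before detection reagent.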

Assay [8] is described as follows: NCATS anti-infectives library activity on HEK293 viability as a counter-qHTS vs the C. elegans viability qHTS (AID 1745854).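 Note: HEK293 cells exposed to compounds for 24 hr before the viability read.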 An outline of the steps:
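Compound titrations (final up to 41.7 uM) were incubated with HEK293 cells for 24 hr at 37C under 5% CO2. Viable cells were quantified with CellTiter-Glo after 10 min at ambient temperature.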

Values joined by “and” are separate entries in the source; they are usually repeats but may differ in a detail not shown here. Equal values may be shown once. Records with an inconclusive call do not appear. Active and inactive are the calls of the source. Unless noted, calls come from the whole dose curve; as a rule, active = well fitted curve in the direction sought with a large enough effect; inconclusive = small, poorly fitted or top-dose-only effect, or another doubt; inactive = no such curve, though single readings can be large; an effect the other way counts as inactive or inconclusive.

Sequence of Cytochrome P450 2D6 (Homo sapiens) (P10635 whole entry, looked up): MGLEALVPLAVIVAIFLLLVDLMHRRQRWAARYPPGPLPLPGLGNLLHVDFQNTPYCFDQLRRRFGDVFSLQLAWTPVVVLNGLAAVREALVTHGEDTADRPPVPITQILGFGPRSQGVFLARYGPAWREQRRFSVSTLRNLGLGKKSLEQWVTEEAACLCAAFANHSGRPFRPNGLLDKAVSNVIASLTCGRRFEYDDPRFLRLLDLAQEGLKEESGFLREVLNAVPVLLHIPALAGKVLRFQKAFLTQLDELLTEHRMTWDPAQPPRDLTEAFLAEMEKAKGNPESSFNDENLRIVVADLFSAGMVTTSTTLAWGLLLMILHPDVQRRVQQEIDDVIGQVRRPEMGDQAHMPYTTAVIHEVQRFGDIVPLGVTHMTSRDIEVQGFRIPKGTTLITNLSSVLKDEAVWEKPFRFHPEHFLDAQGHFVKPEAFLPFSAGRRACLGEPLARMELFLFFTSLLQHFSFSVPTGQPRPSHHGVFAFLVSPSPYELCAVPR
Sequence of Cytochrome P450 2C9 (Homo sapiens) (P11712 whole entry, looked up): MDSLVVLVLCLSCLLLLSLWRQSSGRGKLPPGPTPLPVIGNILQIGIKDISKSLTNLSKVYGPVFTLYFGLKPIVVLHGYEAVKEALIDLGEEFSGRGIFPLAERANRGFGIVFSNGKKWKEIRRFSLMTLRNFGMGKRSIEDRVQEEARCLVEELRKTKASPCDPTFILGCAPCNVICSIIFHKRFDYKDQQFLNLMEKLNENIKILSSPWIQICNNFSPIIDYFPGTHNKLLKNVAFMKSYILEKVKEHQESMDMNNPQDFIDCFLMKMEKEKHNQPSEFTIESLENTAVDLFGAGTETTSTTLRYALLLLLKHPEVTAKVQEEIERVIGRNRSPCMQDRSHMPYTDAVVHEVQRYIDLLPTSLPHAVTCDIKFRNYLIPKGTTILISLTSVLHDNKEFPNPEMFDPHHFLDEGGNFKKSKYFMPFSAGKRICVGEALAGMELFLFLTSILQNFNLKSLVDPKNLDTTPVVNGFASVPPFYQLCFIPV
Sequence of Cytochrome P450 3A4 (Homo sapiens) (P08684 whole entry, looked up): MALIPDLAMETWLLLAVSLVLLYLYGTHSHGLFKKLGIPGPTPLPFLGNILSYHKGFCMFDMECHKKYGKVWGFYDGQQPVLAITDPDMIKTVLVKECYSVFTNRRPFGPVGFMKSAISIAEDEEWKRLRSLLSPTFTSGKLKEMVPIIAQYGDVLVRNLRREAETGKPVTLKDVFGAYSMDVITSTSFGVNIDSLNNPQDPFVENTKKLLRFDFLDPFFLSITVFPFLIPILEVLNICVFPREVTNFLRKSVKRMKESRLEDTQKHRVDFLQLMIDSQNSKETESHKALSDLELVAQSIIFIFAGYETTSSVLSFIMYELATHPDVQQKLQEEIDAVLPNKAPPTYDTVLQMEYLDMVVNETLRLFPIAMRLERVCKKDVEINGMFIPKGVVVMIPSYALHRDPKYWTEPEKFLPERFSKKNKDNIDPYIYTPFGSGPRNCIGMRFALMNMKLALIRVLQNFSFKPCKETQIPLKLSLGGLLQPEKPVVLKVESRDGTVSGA

As to `OCc1cccnc1`, the Potency entry in assay [1], in assay [2], in assay [3], in assay [4], in assay [5] and in assay [6] was “inactive” throughout.

In the case of `CC[N+](CC)(CC)CCOC(=O)C(C1CCCC1)C1CCCC1`, the Potency entry in assay [1] and in assay [2] was “inactive” throughout. Moreover, the Potency in assay [7] is 3.09 µM (active); in assay [5], 21.1 µM (active).

Regarding `COC(=O)c1ccc(NC(C)=O)cc1OC`, the Potency entry in assay [1], in assay [2], in assay [7], in assay [5] and in assay [6] was “inactive” throughout.

For the molecule `C[N+](C)(CCOc1ccccc1)Cc1cccs1`, the Potency result in assay [1], in assay [2] and in assay [4] was “inactive” throughout. The values for the Potency in assay [7] and in assay [6] were 0.123 µM (active) and 26.6 µM (active), respectively.

As to `Cc1cccc(N(C)C(=S)Oc2ccc3c(c2)CCC3)c1`, the Potency entry in assay [1], in assay [2], in assay [7], in assay [5] and in assay [6] was “inactive” throughout.

On to `O=S(=O)(O)c1ccc2nc(-c3ccccc3)[nH]c2c1`, for which the Potency entry in assay [1], in assay [2], in assay [5] and in assay [6] was “inactive” in each case. Further, the Potency in assay [7] was 9.77 µM (active).

Regarding `CC(=O)OC/C=C(C)/C=C/C=C(C)/C=C/C1=C(C)CCCC1(C)C`, the Potency entry in assay [1] and in assay [2] was “inactive” in each case. Also, the Potency in assay [4] is 15.5 µM (active).

Take `C[C@@]12CCC[C@H]1[C@@H]1CC[C@H]3C[C@@H](O)CC[C@]3(C)[C@H]1CC2`: the Potency entry in assay [1], in assay [2], in assay [5] and in assay [6] was “inactive” throughout. For the same molecule, the Potency in assay [4] was 22.9 µM (active).

On to `CCOC(=O)c1ccc(NC(=O)CN2CCCCC2)cc1`, for which the Potency result in assay [1], in assay [2], in assay [4], in assay [5] and in assay [6] was “inactive” in each case.

Take `Cc1cccc(C)c1NC(=O)c1cc(S(N)(=O)=O)c(Cl)cc1O`: the Potency entry in assay [1], in assay [2], in assay [4], in assay [5] and in assay [6] was “inactive” in each case.

In the case of `CCN1CCN(c2cc(-c3ccc(F)cc3)c3c(n2)CCCCCC3)CC1`, the Potency result in assay [1], in assay [2], in assay [4], in assay [5] and in assay [6] was “inactive” in each case.

Consider `O=C1Cc2cc(Cl)ccc2N1`, for which the Potency result in assay [1], in assay [2], in assay [5] and in assay [6] was “inactive” each time.

Regarding `O=C(OCC1(COC(=O)c2cccnc2)CCCC(COC(=O)c2cccnc2)(COC(=O)c2cccnc2)C1O)c1cccnc1`, the Potency entry in assay [1], in assay [2], in assay [5] and in assay [6] was “inactive” in each case. The Potency in assay [4] is 2.45 µM (active).

Regarding `[O-][n+]1cccc(/C(Cl)=N/OC[C@@H](O)CN2CCCCC2)c1`, the Potency entry in assay [1], in assay [2], in assay [5] and in assay [6] was “inactive” in each case.

Regarding `COc1ccc(CCC(C)=O)cc1`, the Potency entry in assay [1], in assay [2], in assay [4], in assay [5] and in assay [6] was “inactive” in each case.

With `OCCc1ccccc1`, the Potency result in assay [1], in assay [2], in assay [4], in assay [5], in assay [6] and in assay [8] was “inactive” throughout.

Take `O=C(CO)[C@@H](O)[C@H](O)[C@@H](O)CO`: the Potency entry in assay [1], in assay [2], in assay [4], in assay [5] and in assay [6] was “inactive” throughout.

In the case of `CC(C)Cc1ccc(C(C)C(=O)OCc2ccccn2)cc1` (stereo unspecified), the Potency result in assay [1], in assay [2], in assay [5] and in assay [6] was “inactive” throughout. Further, in assay [4], the Potency was 9.77 µM (active).

In the case of `CC1(C)O[C@@H]2C[C@H]3[C@@H]4CCC5=CC(=O)C=C[C@]5(C)[C@@]4(F)[C@@H](O)C[C@]3(C)[C@]2(C(=O)CO)O1`, the Potency result in assay [1], in assay [2] and in assay [4] was “inactive” in each case. The Potency in assay [6] was 59.6 nM (active) and 13.2 nM (active).

In the case of `Cc1cc(CCCOc2c(C)cc(-c3noc(C(F)(F)F)n3)cc2C)on1`, the Potency entry in assay [1], in assay [2] and in assay [8] was “inactive” each time. In addition, the Potency in assay [4] was 19.5 µM (active).

As for `CC(C)(C)CC(=O)OCC(=O)[C@@]1(O)CC[C@H]2[C@@H]3CCC4=CC(=O)C=C[C@]4(C)[C@H]3[C@@H](O)C[C@@]21C`, the Potency result in assay [1] and in assay [2] was “inactive” each time. Besides, the Potency was 11 µM (active) in assay [4], 21.1 µM (active) in assay [5] and 0.0531 µM (active) in assay [6].

`CN1CC(=O)N2[C@H](c3ccc4c(c3)OCO4)c3[nH]c4ccccc4c3C[C@@H]2C1=O`: the Potency result in assay [1], in assay [2], in assay [5] and in assay [6] was “inactive” each time.

With `OC1(c2ccccc2)CCNCC1`, the Potency result in assay [1], in assay [2], in assay [4], in assay [5] and in assay [6] was “inactive” in each case.

Turning to `CN(CC1(C)CCCO1)S(=O)(=O)c1ccc(Cl)c(S(N)(=O)=O)c1` (stereo unspecified), the Potency entry in assay [1], in assay [2], in assay [4], in assay [5] and in assay [6] was “inactive” each time.

For the molecule `CCc1cc2cc(OC)c(OC)cc2c(Cc2ccccc2)n1`, the Potency entry in assay [1] and in assay [2] was “inactive” in each case. For the same molecule, the Potency in assay [4] is 15.5 µM (active); in assay [5] it was 23.7 µM (active).

With `CC1(C)OC(=O)Nc2ccc(Br)cc21`, the Potency entry in assay [1], in assay [2], in assay [4], in assay [5] and in assay [6] was “inactive” each time.

For the molecule `CN1Cc2cc(C(=O)N3CCC(C4CCNCC4)CC3)ccc2N[C@@H](CC(=O)O)C1=O`, the Potency entry in assay [1], in assay [2], in assay [5] and in assay [6] was “inactive” in each case.

In the case of `CCCCC(CC)CNC(=O)CC(C)OC(=O)CCC(=O)O` (stereo unspecified), the Potency entry in assay [1], in assay [2], in assay [5] and in assay [6] was “inactive” throughout.

With `CCOC(=O)NNc1nncc2ccccc12`, the Potency result in assay [1], in assay [2], in assay [4], in assay [5] and in assay [6] was “inactive” throughout.

With `COc1cc(C(=O)OC(COCCC(C)C)CN2CCOCC2)cc(OC)c1OC` (stereo unspecified), the Potency entry in assay [1], in assay [2], in assay [5] and in assay [6] was “inactive” in each case. Besides, the Potency in assay [4] is 2.19 µM (active).

(Values after PubChem BioAssay (NCATS).)
